Rows were chosen to be rich in hits. Some 1.7% of all compounds tested hit in one or more screens of this group.
p97 ATPase inh – inhibitors of human p97 ATPase, primary screen, biochemical. Transitional endoplasmic reticulum ATPase (Homo sapiens), P55072. recombinant p97 ATPase, Kinase-Glo ATP luminescence, 3 h. inhibition, % at 8 µM. 220,000 compounds, 0.42% hits; in the data active = inhibition above about 15%;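 note: 0% = DMSO vehicle and 100% = wells lacking enzyme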
Rin1-Abl PPI inh – inhibitors of Rin1-Abl protein binding, primary screen, biochemical, TR-FRET | inhibition, % at 7.35 µM | AID 588664, 2011 | 360,000 compounds, 0.4% hits | Tyrosine-protein kinase ABL1 (Homo sapiens) + Ras and Rab interactor 1 (Homo sapiens), …; in the data active = inhibition above about 5%, passing the limit was not always enough
Hck Nef HTS – inhibitors of Nef-activated human Hck kinase, primary screen, biochemical, Z-Lyte FRET, 384-well, Hck-YEEI. Tyrosine-protein kinase HCK (Homo sapiens), P08631. Recombinant Hck-YEEI plus Nef, Z-Lyte FRET kinase assay. inhibition, % at 20 µM. 220,000 compounds, 0.68% hits. AID 463187, 2010;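 active = Hck-Nef kinase inhibition above about 50%, limit read from the data; inactive = inhibition below that limit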;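 note: 0% = DMSO with Hck plus Nef and 100% = Hck alone without Nef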
PREPL inhibitor – PREPL enzyme inhibitors, primary screen, biochemical, fluorescence polarization | recombinant PREPL, fluorescence polarization activity-based probe | inhibition, % at 5.96 µM | 320,000 compounds, 0.68% hits | AID 2751, 2010; in the data active = inhibition above about 43%;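 note: 0% = enzyme with DMSO and 100% = wells lacking enzyme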
LYPLA1 inh – LYPLA1 inhibitors, primary screen, counter-screen for PME1 inhibitor project, biochemical, fluorescence polarization, FP-Rh probe ABPP. Acyl-protein thioesterase 1 (Homo sapiens), O75608. 320,000 compounds, 0.16% hits. AID 2174, 2009. inhibition, % at 5.9 µM. recombinant LYPLA1;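 active = inhibition above the mean of all tested compounds plus 3 SD, set per campaign, cut at about 14% in these data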;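 note: inhibitors block serine hydrolase probe labeling of LYPLA1 so polarization falls; 0% = enzyme with DMSO and 100% = wells lacking LYPLA1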
Target sequence (O75608 whole entry, looked up): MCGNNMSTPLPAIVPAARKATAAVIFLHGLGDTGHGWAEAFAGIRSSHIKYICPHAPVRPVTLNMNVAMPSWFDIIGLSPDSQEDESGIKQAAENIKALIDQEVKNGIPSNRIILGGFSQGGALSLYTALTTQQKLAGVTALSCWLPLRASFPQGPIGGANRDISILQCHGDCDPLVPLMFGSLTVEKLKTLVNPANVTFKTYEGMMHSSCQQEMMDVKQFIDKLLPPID
LYPLA2 counter – LYPLA2 inhibitors, primary screen, counter-screen for PME1 inhibitor project, biochemical, fluorescence polarization, FP-Rh probe ABPP | AID 2177, 2009 | recombinant LYPLA2 | Acyl-protein thioesterase 2 (Homo sapiens), O95372 | 320,000 compounds, 0.38% hits | inhibition, % at 5.9 µM;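 active = inhibition above the screen-wide mean plus 3 SD, limit set per campaign, cut at about 26% in these data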;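 note: 0% = LYPLA2 with DMSO and 100% = wells lacking LYPLA2 enzyme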
Target sequence (O95372 whole entry, looked up): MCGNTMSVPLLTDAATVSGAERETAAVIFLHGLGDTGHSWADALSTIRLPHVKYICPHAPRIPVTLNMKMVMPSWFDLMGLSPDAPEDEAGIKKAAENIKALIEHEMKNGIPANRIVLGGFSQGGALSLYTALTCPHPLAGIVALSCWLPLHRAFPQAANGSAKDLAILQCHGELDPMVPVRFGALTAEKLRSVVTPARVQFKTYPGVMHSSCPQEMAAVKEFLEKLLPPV
Hck Nef conf – retest of Hck:Nef kinase inhibitor hits, confirmation, biochemical, Z-Lyte FRET, 384-well, p-Tyr peptide counterscreen; shares compounds with Hck Nef HTS; Recombinant Hck-YEEI:Nef, Z-Lyte FRET kinase assay; AID 463188, 2010; calls only at 10 µM; 1,300 compounds, 28% hits;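 active = average inhibition of at least 50%, with Z-scores no higher than 3 in both the phospho-tyrosine peptide and fluorescence counterscreens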
Starred values were filed as active, the others as inactive.

What do the screens show for `Cc1ccc(Nc2nc(=O)c3cc([N+](=O)[O-])ccc3s2)cc1`?
p97 ATPase inh: 8.4; Rin1-Abl PPI inh: -1.4; Hck Nef HTS: 57.4*; PREPL inhibitor: 12.0; LYPLA1 inh: -4.0; LYPLA2 counter: -2.4; Hck Nef conf: inactive

How did COC1C=CC(CNC(=O)c2cc3c(=O)n4cccc(C)c4nc3n2C)(OC)O1 (stereo not given) do in these assays?
p97 ATPase inh: 1.0; Rin1-Abl PPI inh: -5.7; Hck Nef HTS: 73.8*; PREPL inhibitor: 10.8; LYPLA1 inh: 1.4; LYPLA2 counter: -6.9; Hck Nef conf: inactive

What do the screens show for `O=C(N/N=C/c1ccc(-c2ccc(S(=O)(=O)Nc3ncccn3)cc2)o1)c1cc2ccccc2cc1O`?
p97 ATPase inh: 14.6*; Rin1-Abl PPI inh: -0.1; Hck Nef HTS: 48.2; PREPL inhibitor: 26.8; LYPLA1 inh: -8.9; LYPLA2 counter: -21.1

Results for Cc1[nH]c2ccccc2c1/C=N/Nc1ccccn1 ?
p97 ATPase inh: -0.4; Hck Nef HTS: 65.3*; Hck Nef conf: active

How did Cc1cc(C2=NNC(=Nc3ccc(S(=O)(=O)N4CCOCC4)cc3)SC2)c(C)n1C do in these assays?
p97 ATPase inh: 1.7; Rin1-Abl PPI inh: -1.7; Hck Nef HTS: 62.7*; PREPL inhibitor: -0.1; LYPLA1 inh: -5.2; LYPLA2 counter: -4.3; Hck Nef conf: inactive

What do the screens show for `CN1CCN(c2ccc(CNC(=O)C3(C)Cc4c(-c5ccc(C(N)=O)cc5)ccnc4O3)cc2)CC1` (stereo not given)?
Rin1-Abl PPI inh: 5.7

How did O=C(O)c1ccc2c(c1)C(=O)/C(=C\c1ccco1)C2=O do in these assays?
p97 ATPase inh: 6.1; Rin1-Abl PPI inh: 8.4; Hck Nef HTS: 61.4*; PREPL inhibitor: 6.2; LYPLA1 inh: -1.4; LYPLA2 counter: 6.7; Hck Nef conf: active

What do the screens show for `COC(=O)c1ccc(COC(=O)C2CCN(S(=O)(=O)c3ccccc3C(=O)OC)CC2)cc1`?
Rin1-Abl PPI inh: 3.3; PREPL inhibitor: 15.3

What do the screens show for `OC(CNC1CCCC1)COc1ccc(Cl)cc1` (stereo not given)?
Rin1-Abl PPI inh: 0.0; PREPL inhibitor: -7.0; LYPLA1 inh: 1.3; LYPLA2 counter: 6.6

How did O=C(Nc1cnn(Cc2ccc(F)cc2)c1)c1cnn2c(C(F)F)cc(-c3ccccc3)nc12 do in these assays?
p97 ATPase inh: 13.0; Rin1-Abl PPI inh: -4.2; Hck Nef HTS: 88.0*; PREPL inhibitor: 10.2; LYPLA1 inh: 0.6; LYPLA2 counter: -4.1; Hck Nef conf: inactive

Results for CCn1c(=N)n(CC(=O)c2ccc(Cl)c(Cl)c2)c2ccccc21 ?
Rin1-Abl PPI inh: -2.0; PREPL inhibitor: 39.0; LYPLA1 inh: -4.0; LYPLA2 counter: -4.3

Results for CC(=O)Nc1cn(-c2ccccc2)nc1-c1ccccc1 ?
p97 ATPase inh: 0.1; Rin1-Abl PPI inh: -0.3; Hck Nef HTS: 19.1; PREPL inhibitor: 12.3; LYPLA1 inh: -2.2; LYPLA2 counter: -5.2

How did Cn1c2ccccc2c(=O)c2c(=O)n(Cc3ccco3)c(-c3ccc(C(C)(C)C)cc3)nc21 do in these assays?
p97 ATPase inh: 4.3; Hck Nef HTS: 55.1*; PREPL inhibitor: 6.6; LYPLA1 inh: -0.8; LYPLA2 counter: 0.6; Hck Nef conf: inactive

Results for C(=N\NCc1ccccc1)/c1ccc2nccnc2c1 ?
p97 ATPase inh: -1.9; Rin1-Abl PPI inh: 1.6; Hck Nef HTS: 68.4*; PREPL inhibitor: 8.8; LYPLA1 inh: 0.6; LYPLA2 counter: 11.0; Hck Nef conf: active
